CIT2-GFP yeast – yeast TOR pathway CIT2-GFP modulation | S. cerevisiae CIT2-GFP strain, flow cytometry, 3 h; 100 means same as DMSO wells | GFP response vs DMSO, % at 10 µM | 0.065% of 320,000 active | AID 2029;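 active means GFP response relative to DMSO above a set limit, near the screen mean plus 3 SD, cut at about 150% in these data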;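 further: ratio of well median GFP fluorescence to mean of DMSO wells on the plate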
LAP4-GFP MLPCN – modulators of TOR pathway LAP4-GFP in S. cerevisiae | AID 2023 | S. cerevisiae LAP4-GFP multiplex, flow cytometry GFP, 3 h; median GFP as percent of DMSO wells | GFP response vs DMSO, % at 10 µM | 0.34% of 320,000 active;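 active means GFP response vs DMSO above a set limit, about the screen mean plus 3 SD, cut at about 150% in these data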
Efflux pump inh – inhibitors of Candida antifungal efflux pumps expressed in yeast; S. cerevisiae Candida pump triplex, Nile Red efflux; inhibition, % at 10 µM; 0.44% of 330,000 active;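 active means plate passing quality check with inhibition over a set limit, or well fluorescence over plate mean plus 4 SD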;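 further: Nile Red retained in pooled yeast measured as flow cytometry median fluorescence; 0% = buffer negative control and 100% = Enniatin B positive control; higher means more Nile Red kept so more efflux inhibition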
AGP1-GFP MLPCN – modulators of TOR pathway AGP1-GFP in S. cerevisiae; S. cerevisiae AGP1-GFP multiplex flow cytometry, 3 h; GFP as percent of DMSO wells; GFP response vs DMSO, % at 10 µM; 0.02% of 320,000 active; AID 2066;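 active means GFP response relative to DMSO above a set limit, near screen average plus 3 SD, cut at about 150% in these data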;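 further: median GFP channel fluorescence of the gated AGP1 strain per well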
MEP2-GFP yeast – modulators of TOR pathway MEP2-GFP in S. cerevisiae; 0.51% of 330,000 active; S. cerevisiae MEP2-GFP strain, flow cytometry GFP, 3 h; 100% = DMSO control level; GFP response vs DMSO, % at 10 µM;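 active means GFP response versus DMSO above a set limit, roughly screen mean plus 3 SD, cut at about 180% in these data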;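 further: median GFP fluorescence of the barcode-gated MEP2-GFP cells per well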
RPL19A TOR yeast – modulators of TOR pathway RPL19A-GFP in S. cerevisiae; S. cerevisiae RPL19A-GFP strain, flow cytometry, 3 h; active compounds read low; percent response vs DMSO, % at 10 µM; AID 2025; 0.3% of 330,000 active;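 active means percent response vs DMSO below 50%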;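 further: median channel GFP fluorescence of the barcoded RPL19A-GFP strain; ratio of sample median GFP to plate DMSO average so 100% = DMSO; lower means less RPL19A-GFP as with rapamycin TOR inhibition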
LAP4 cherry2 – second confirmation of modulators of TOR reporter LAP4-GFP in yeast | AID 2621 | GFP response vs DMSO, % at 10 µM | shares compounds with LAP4-GFP MLPCN | 20% of 590 active | S. cerevisiae LAP4-GFP strain, flow cytometry GFP, 3 h;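 active means GFP signal as percent of the solvent control above about 150%, meaning raised reporter expression, limit read from the data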;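 further: ratio of well median GFP fluorescence to plate DMSO mean so 100% = DMSO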
MEP2-GFP pick2 – reconfirmed MEP2-GFP TOR pathway modulator in yeast | shares compounds with LAP4-GFP MLPCN | S. cerevisiae MEP2-GFP strain, flow cytometry GFP, 3 h | GFP response vs DMSO, % at 10 µM | 10% of 590 active;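 active means GFP signal above 150% of the solvent control wells, that is a rise of more than half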;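 further: median channel GFP fluorescence of all gated yeast cells per well; ratio of median GFP to plate DMSO average so 100% = DMSO level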
RPL19A-GFP pick2 – second confirmation of modulators of TOR reporter RPL19A-GFP in yeast. shares compounds with LAP4-GFP MLPCN. S. cerevisiae RPL19A-GFP strain, flow cytometry GFP, 3 h; active compounds read low; 100% means same as DMSO wells. GFP response vs DMSO, % at 10 µM. 3% of 590 active. AID 2623;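 active means under 65% GFP response relative to DMSO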;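 further: median GFP channel fluorescence per well over the all cells gate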
CIT2 GFP CP2 – second confirmation of modulators of TOR reporter CIT2-GFP in yeast; GFP response vs DMSO, % at 10 µM; 8% of 590 active; AID 2624; shares compounds with LAP4-GFP MLPCN; S. cerevisiae CIT2-GFP strain, flow cytometry GFP, 3 h; DMSO control wells read 100%;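 active means GFP response vs DMSO above about 150%, limit read from the data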;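 further: median green fluorescence per well over all gated yeast cells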
AGP1-GFP pick2 – yeast AGP1-GFP TOR reporter modulation, second cherry pick | 590 tested, under 10 active | S. cerevisiae AGP1-GFP strain, flow cytometry GFP, 3 h | AID 2643 | percent response vs DMSO, % at 10 µM | shares compounds with LAP4-GFP MLPCN;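 active means over 150 percent of DMSO response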;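 further: median GFP channel fluorescence over all cells without mother daughter split; sample median GFP divided by mean DMSO control so 100% equals DMSO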
Yeast autofluor – yeast s288c autofluorescence artifact, counter-screen. shares compounds with LAP4-GFP MLPCN. S. cerevisiae s288c, 520 nm autofluorescence, flow cytometry, 3 h; active compounds read high; zero means same as solvent-only cells. fluorescence change (kMESF span) at 33 µM. 610 tested, under 10 active. AID 2757;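 active means fluorescence span over the dose series, or activity score, above about 33, limit read from the data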
Yeast autofl DR – yeast s288c autofluorescence artifact in dose response; S. cerevisiae s288c parental, compound autofluorescence, flow cytometry, 3 h; AID 488829; fluorescence change (span) at 33 µM; shares compounds with LAP4-GFP MLPCN; 110 tested, under 10 active;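 active means fluorescence change span, or the activity score built from it, above 25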
TORC1 bypass – compounds blocking wildtype yeast growth but not TORC1 bypass cells | shares compounds with LAP4-GFP MLPCN | S. cerevisiae BY4741 spot growth rating, 48-72 h; active compounds read low | growth rating (0-3) at 30 µM | 120 tested, under 10 active | AID 504456;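 active means growth rating at most 1 for wild type yeast while the TORC1 bypass strain still grows fully, rated 3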
* = called active by the depositor; . = not tested or not shown. Only some compounds are listed: those with a hit (about 1.3% of all), similar ones and a draw of the others.

SMILES	CIT2-GFP yeast	LAP4-GFP MLPCN	Efflux pump inh	AGP1-GFP MLPCN	MEP2-GFP yeast	RPL19A TOR yeast	others
COc1ccccc1NC(=O)N1CCN(Cc2ccc3c(c2)OCO3)CC1	101.6	101.5	0.0	101.4	94.6	97.5
CCCCC(=O)NNC(=S)NC(=O)c1ccc(C)cc1	111.1	192.8*	0.0	129.2	114.5	95.6	Yeast autofluor=1.11;Yeast autofl DR=0.89;TORC1 bypass=3
CCSc1cc(N2CCCC2)nc(-c2ccccc2)n1	105.3	112.7	0.0	96.3	141.2	98.2
O=C1N(c2ccccc2C(F)(F)F)O[C@]1(c1ccccc1)C1CCCC1	102.8	90.5	-0.1	90.8	91.1	98.5	LAP4 cherry2=110.6;MEP2-GFP pick2=113.1;RPL19A-GFP pick2=101.3;CIT2 GFP CP2=107.4;AGP1-GFP pick2=105.9;Yeast autofluor=-0.1
COc1ccccc1NS(=O)(=O)c1cc2c3c(c1)CCN3C(=O)CC2	102.6	99.5	-0.1	113.9	103.3	98.5
C=CCC(=O)NC1CC(C)(C)Cc2c1cnn2-c1ccccc1C (configuration not stated)	103.8	95.3	0.0	102.4	111.2	103.3
COC(=O)c1c(C)[nH]c(C(=O)C(C)OC(=O)c2cnc(C)cn2)c1C (configuration not stated)	97.1	102.3	0.1	100.0	101.1	101.5
CCC(=O)Nc1ccc(NC(=O)c2cc3ccccc3o2)cc1	104.6	106.5	0.1	109.9	102.7	103.6	Yeast autofluor=0.2
COC(=O)N1C(=O)[C@](c2ccccc2)(C2CCCC2)N1C(=O)OC	63.7	105.5	0.3	78.8	88.8	95.5
COc1cccc(-c2cc(Nc3cc(C)[nH]n3)nc(NCc3ccccc3)n2)c1	.	.	.	.	.	.	TORC1 bypass=3
CC1(c2ccccc2)ON(c2ccccc2C(F)(F)F)C1=O (configuration not stated)	77.6	114.0	0.3	72.6	74.7	92.1	LAP4 cherry2=127.9;MEP2-GFP pick2=113.1;RPL19A-GFP pick2=100.9;CIT2 GFP CP2=115.3;AGP1-GFP pick2=98.6;Yeast autofluor=0.3
O=C(c1ccccc1)N1CCN(CC(O)COc2ccc(Br)cc2)CC1 (configuration not stated)	109.0	95.9	-0.1	103.8	108.3	110.6
COc1ccc(CCNC2=C(Cl)C(=O)N(CCc3ccc(OC)c(OC)c3)C2=O)cc1OC	88.4	89.2	0.2	94.5	96.0	93.4	Yeast autofluor=0.1
O=C(O)/C=C/C(=O)c1ccc2c(c1)CCc1ccccc1-2	59.8	226.3*	-0.1	77.5	88.8	72.0	LAP4 cherry2=128.8;MEP2-GFP pick2=164.7*;RPL19A-GFP pick2=68.7;CIT2 GFP CP2=87.1;AGP1-GFP pick2=77.0;Yeast autofluor=1.2
